PubChem BioAssay (Tox21)
Results filed as inconclusive are left out. Values without a mark were called inactive. The source made the active and inactive calls. Unless noted, the call rests on the fitted dose curve; in most records, active means well fitted cell-killing curve with a large enough effect in the repeat runs; inconclusive means weak or mixed curves, or effect the other way; inactive means flat fitted curve, though single readings scatter.

Experiment: Nuclear factor erythroid 2-related factor 2/antioxidant responsive element (Nrf2/ARE) small molecule agonists: qHTS cell viability counter screen in human keratinocytes (AID 1919968); further: nearly all actives have a fitted effect of over 55% in size
Settings: KeratinoSens HaCaT ARE cells viability, CellTiter-Fluor, 24 h; series mostly up to 92.4 µM; activity change, negative = cytotoxicity: at the top concentration
Method in brief: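 Parallel cytotoxicity read: KeratinoSens HaCaT cells, compound treatment 23 h, viability by CellTiter-Fluor fluorescence 1 h post-reagent.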
On the % scale 0 is the no-effect control and ±100 the full control effect.

| SMILES | activity change, negative = cytotoxicity | Potency |
| --- | --- | --- |
| O=Cc1cccc([N+](=O)[O-])c1 | 3.54% |  |
| CC(COCCO)OCCO (stereo not drawn) | -0.638% |  |
| NC(=O)N[C@@H](CCC(=O)O)C(=O)O | 0.52% [at 42.5 µM] |  |
| COc1ccc2cc(C=O)ccc2c1 | 0.434% [at 42.5 µM] |  |
| CC(O)CCCCn1c(=O)c2c(ncn2C)n(C)c1=O (stereo not drawn) | 1.44% [at 42.5 µM] |  |
| NC(=O)CCCCC(N)=O | 1.87% |  |
| NCC1CCCC(CN)C1 (stereo not drawn) | -11.7% |  |
| CC(=O)CC(=O)Nc1ccc2[nH]c(=O)[nH]c2c1 | 2.66% |  |
| Oc1ccc(O)c2c(O)cccc12 | -12.3% |  |
| CCCOC(C)=O | 3.48% |  |
| CCCCCCCCCCCC[N+](C)(C)CCCS(=O)(=O)[O-] | -2.85% |  |
| CC(C)=C1CC[C@@H](C)CC1=O | 0.84% |  |
| O=C(O)c1ccc([N+](=O)[O-])cc1 |  | inactive |
| C=CCCCCCCCCC(=O)OCCCC | -2.68% |  |
| CC(=O)NCCO | 0.857% |  |
| NNC(=O)c1cccc(C(=O)NN)c1 | 4.5% |  |
| O=C(C(=O)c1ccco1)c1ccco1 | 4.61% |  |
| COc1ccc(Cl)cc1C | -0.622% |  |
| Nc1ncnc2c1ncn2Cc1c(F)cccc1Cl | -6.5% [at 42.5 µM] |  |
| NC(=S)Nc1cccc2ccccc12 | -1.52% [at 8.39 µM] |  |

| SMILES | activity change, negative = cytotoxicity | Potency |
| --- | --- | --- |
| NCCOCCN | 5.84% |  |
| O=C1OC(CN2CCOCC2)CN1/N=C/c1ccc([N+](=O)[O-])o1 (stereo not drawn) | 14.7% [at 42.5 µM] |  |
| N[C@H]1C(O)O[C@H](CO)[C@@H](O)[C@@H]1O (stereo partly drawn) | 14.6% [at 42.5 µM] |  |
| C=C(C)[C@H]1CC=C(C)CC1 | 0.149% |  |
| CC1=CC[C@@H](C(C)(C)O)CC1 | -0.534% |  |
| CCCCCCCCCCCCCCC(=O)O | 1.63% |  |
| CC(COC(=O)c1ccccc1)OC(=O)c1ccccc1 (stereo not drawn) | 10.7% |  |
| F[Si-2](F)(F)(F)(F)F | 3.28% |  |
| NNS(=O)(=O)c1ccc(Oc2ccc(S(=O)(=O)NN)cc2)cc1 | 11.6% |  |
| O=C(O)CONC(=O)c1ccccc1 | 6.8% |  |
| OCC1CC2CC1C1CCC(CO)C21 (stereo not drawn) | -1.86% |  |
| O=C1CCC(=O)N1 | 0.0722% |  |
| CCC(=O)OC/C=C(\C)CCC=C(C)C | -3.73% |  |
| CC(O)CNCC(C)O (stereo not drawn) |  | inactive |
| OCc1ccccc1O | 3.39% [at 42.5 µM] |  |
| CCOC(=O)c1cccc(N)c1 | 0.518% [at 42.5 µM] |  |
| CNCCO | 2.4% |  |
| N#CCN(CC#N)CCN(CC#N)CC#N | 0.227% |  |
| CCCOCCOCCOCCO | -9.28% |  |

Experiment: Nuclear factor erythroid 2-related factor 2/antioxidant responsive element (Nrf2/ARE) small molecule agonists: luciferase reporter gene qHTS assay in human keratinocytes (AID 1919969; calls by dose curve; further: nearly all actives have a fitted effect of over 35% in size)
Settings: KeratinoSens HaCaT ARE-luciferase, luminescence, 24 h; series mostly up to 92.4 µM; activity, positive = activation: at the top concentration

| SMILES | activity, positive = activation | Potency |
| --- | --- | --- |
| O=Cc1cccc([N+](=O)[O-])c1 | -1.19% |  |
| CC(COCCO)OCCO (stereo not drawn) | 5.04% |  |
| NC(=O)N[C@@H](CCC(=O)O)C(=O)O | -1.92% [at 42.5 µM] |  |
| COc1ccc2cc(C=O)ccc2c1 | 4.21% [at 42.5 µM] |  |
| CC(O)CCCCn1c(=O)c2c(ncn2C)n(C)c1=O (stereo not drawn) | -6.95% [at 42.5 µM] |  |
| NC(=O)CCCCC(N)=O | -2.45% |  |
| NCC1CCCC(CN)C1 (stereo not drawn) | -6.22% |  |
| CC(=O)CC(=O)Nc1ccc2[nH]c(=O)[nH]c2c1 | -0.233% |  |
| Oc1ccc(O)c2c(O)cccc12 | -5.87% |  |
| CCCOC(C)=O | 20.6% |  |
| CCCCCCCCCCCC[N+](C)(C)CCCS(=O)(=O)[O-] | -5.67% |  |
| CC(C)=C1CC[C@@H](C)CC1=O | 0.239% |  |
| O=C(O)c1ccc([N+](=O)[O-])cc1 |  | inactive |
| C=CCCCCCCCCC(=O)OCCCC | -12.1% |  |
| CC(=O)NCCO | 0.962% |  |
| NNC(=O)c1cccc(C(=O)NN)c1 | 0.48% |  |
| O=C(C(=O)c1ccco1)c1ccco1 | 11.1% |  |
| COc1ccc(Cl)cc1C | -2.83% |  |
| Nc1ncnc2c1ncn2Cc1c(F)cccc1Cl | -8.65% [at 42.5 µM] |  |
